Measurements published in PubChem BioAssay AID1159554 (Broad Institute, 2015).
Hit rate of the full screen: of about 94,000 compounds, about 2,100 (2.2%) were called active. Only a selection was taken, and actives are over-represented in it overall. Unmarked numbers belong to inactive results. Cut-off read from the data, not from the text of the source: active = activity change below about -80%; inconclusive = no clear call, values can overlap the other calls; inactive = above that.

Assay: P. falciparum Dd2 growth inhibitors, primary screen, SYBR Green fluorescence, single dose replicates (AID 1159554)
Details: 72 h, at 10 µM, active compounds read low

Row | SMILES | activity change
1 | Cc1ccc(S(=O)(=O)N(C)C[C@@H]2Oc3cc(C4=CCCC4)ccc3S(=O)(=O)N([C@@H](C)CO)C[C@@H]2C)cc1 | -71.1%
2 | COc1ccc(CN(C)C[C@@H]2OCCCC[C@@H](C)Oc3ccc(NC(=O)Nc4ccc(OC)cc4)cc3C(=O)N([C@@H](C)CO)C[C@@H]2C)cc1 | -76.5%
3 | C/C=C/c1ccc([C@@H]2[C@@H](CO)N(CC3CCCC3)C23CN(S(=O)(=O)CC)C3)cc1 | -78.3%
4 | C[C@@H]1CN([C@H](C)CO)C(=O)c2cc(NC(=O)Nc3ccccc3)ccc2O[C@@H](C)CCCCO[C@H]1CN(C)Cc1ccc(C(F)(F)F)cc1 | -85.7% (active)
5 | CO[C@H](CN(C)C(=O)c1ccc2c(c1)OCO2)[C@H](C)CN([C@@H](C)CO)S(=O)(=O)c1ccc(Cl)cc1 | 10.7%
6 | C[C@@H](NC(=O)C[C@H]1CC[C@H]2[C@@H](COC[C@@H](O)CN2C(=O)Nc2ccccc2)O1)c1ccccc1 | 8.13%
7 | COc1ccc2c3c(n(C)c2c1)[C@@H](CO)N(C(C)=O)CC31CCN(Cc2nccs2)CC1 | -11.3%
8 | O=C(N[C@H]1CC[C@@H](CCNS(=O)(=O)Cc2ccccc2)O[C@H]1CO)c1ccccc1F | -32.4%
9 | C[C@@H]1CN([C@H](C)CO)C(=O)Cc2cc(NC(=O)Nc3ccc4c(c3)OCO4)ccc2O[C@H]1CN(C)Cc1ccc(C(=O)O)cc1 | 21.4%
10 | C[C@@H]1CN([C@H](C)CO)C(=O)c2c(c3ccccc3n2C)-c2ccccc2CO[C@H]1CN(C)Cc1ccc(F)cc1 | -83.8% (active)
11 | COc1ccc2c3c([nH]c2c1)[C@@H](CO)N(C(=O)Cc1ccccc1)CC31CCN(C)CC1 | -55.8%
12 | Cc1nc(N2[C@H](CO)[C@H](c3ccccc3)[C@H]2CNCC2CCCCC2)sc1C | -96.4% (active)
13 | CO[C@H]1CN(C)C(=O)c2cc(NS(C)(=O)=O)ccc2OC[C@@H](C)N(Cc2ccccc2)C[C@@H]1C | -41.2%
14 | CC(C)(C)[S@](=O)N1Cc2cc(C(=O)N[C@@H]3CCN(Cc4ccccc4)C3)nc(-c3cccc(-c4ccncc4)c3)c2[C@@H]1CCO | -81.2% (active)
15 | CC(C)NC(=O)Nc1ccc2c(c1)C(=O)N([C@H](C)CO)C[C@H](C)[C@@H](CN(C)CC1CCCCC1)OCCCC[C@@H](C)O2 | -13.3%
16 | O=C(C1CCCC1)N1[C@H](CO)[C@@H](c2ccccc2)C12CN(CCC(F)(F)F)C2 | -46.4%
17 | Cc1noc(C)c1NC(=O)N(C)C[C@H]1Oc2ccc(NC(=O)Cn3cnnn3)cc2CC(=O)N([C@H](C)CO)C[C@@H]1C | 26.5%
18 | COc1ccccc1CNC(=O)C[C@H]1CC[C@@H]2[C@H](COC[C@H](O)CN2Cc2ccccc2)O1 | 6.62%
19 | COc1ccc(S(=O)(=O)N(C)C[C@H]2OCCCC[C@@H](C)Oc3ccc(NS(=O)(=O)c4ccc(C)cc4)cc3C(=O)N([C@@H](C)CO)C[C@@H]2C)cc1 | -36.4%
20 | CO[C@H]1CN(C)C(=O)c2cc(NS(=O)(=O)c3ccccc3)ccc2OC[C@@H](C)N(Cc2nccs2)C[C@@H]1C | -8.31%
21 | C[C@H]1CN([C@@H](C)CO)C(=O)c2cccc(NC(=O)c3ccc(-c4nccs4)cc3)c2O[C@H]1CN(C)Cc1ccc(C(=O)O)cc1 | 24%
22 | O=C(C1CCC1)N1CC[C@@H]2[C@H]1c1cc(C#Cc3ccc(F)cc3)ccc1N[C@@H]2CO | -70.8%
23 | C/C=C/c1ccccc1[C@@H]1[C@@H](CO)N(S(=O)(=O)c2cccc(F)c2)[C@H]1C#N | -88% (active)

Row | SMILES | activity change
24 | O=C(C[C@@H]1C=C[C@@H](NS(=O)(=O)c2ccccc2)[C@@H](CO)O1)NCc1ccccc1F | 8.12%
25 | Cc1ccccc1S(=O)(=O)N1[C@@H](C#N)[C@H](c2ccccc2)[C@@H]1CO | 20.4%
26 | C[C@H](CO)N1C[C@H](C)[C@@H](CN(C)Cc2ccc(C(F)(F)F)cc2)OCc2ccccc2-c2c(n(C)c3ccccc23)C1=O | -13.7%
27 | O=C(C[C@@H]1CC[C@@H]2[C@H](COC[C@@H](O)CN2C(=O)c2ccccc2F)O1)N1CCOCC1 | 11.8%
28 | C[C@@H]1CN([C@@H](C)CO)S(=O)(=O)c2ccc(/C=C/c3ccccc3)cc2O[C@H]1CN(C)C(=O)C1CC1 | -88.7% (active)
29 | C[C@@H]1CCCCO[C@@H](CN(C)Cc2ccc(C(F)(F)F)cc2)[C@@H](C)CN([C@H](C)CO)C(=O)c2cc(NC(=O)Nc3ccccc3)ccc2O1 | 74.5%
30 | CCCN1C[C@H](C)[C@@H](OC)CN(C)C(=O)c2ccc(NC(=O)c3cnccn3)cc2OC[C@H]1C | 13.8%
31 | CO[C@H]1CN(C)C(=O)c2cc(NC(=O)Nc3ccc4c(c3)OCO4)ccc2OC[C@@H](C)NC[C@@H]1C | -43.8%
32 | COc1ccccc1S(=O)(=O)N[C@@H]1CC[C@@H](CCNC(=O)C2CCCCC2)O[C@@H]1CO | -1.07%
33 | OC[C@H]1[C@@H](c2ccc(/C=C/c3ccccc3)cc2)[C@H]2CN(Cc3cccnc3)CCCCN21 | -61.1%
34 | C[C@H](O)C#Cc1cnc2c(c1)C(=O)N([C@@H](C)CO)C[C@H](C)[C@@H](CN(C)C(=O)c1ccccc1)O2 | 20.4%
35 | C/C=C/c1cnc2c(c1)C(=O)N([C@H](C)CO)C[C@@H](C)[C@H](CN(C)Cc1cccc(C(=O)O)c1)O2 | 27.8%
36 | O=C(Cc1ccncc1)N1C[C@@H]2N[C@H](C1)C2c1ccc(-c2ccc(F)cc2)cc1 (stereo not given in full) | -75.3%
37 | C[C@@H]1CN([C@@H](C)CO)C(=O)c2cc(NC(=O)CCCN(C)C)ccc2O[C@@H](C)CCCCO[C@H]1CN(C)C(=O)Nc1cccc2ccccc12 | -85.2% (active)
38 | COc1ccc2c3c([nH]c2c1)[C@@H](CO)N(C(=O)CN1CCOCC1)CC31CCN(C)CC1 | 27%
39 | CC(C)C#Cc1ccc2c(c1)O[C@@H](CN(C)C(=O)C1CC1)[C@H](C)CN([C@H](C)CO)S2(=O)=O | -27.6%
40 | CCC(=O)N1CC2(C1)CN(Cc1cc(F)ccc1F)[C@@H](CO)c1[nH]c3cc(OC)ccc3c12 | -89.9% (active)
41 | CCS(=O)(=O)N1CC2(CN(C(=O)c3ccc(F)cc3)[C@H](CO)c3c2c2ccc(OC)cc2n3C)C1 | -2.54%
42 | Cc1ccc(S(=O)(=O)Nc2ccc3c(c2)C(=O)N([C@H](C)CO)C[C@H](C)[C@H](CN(C)Cc2ccc(C(=O)Nc4ccccc4N)cc2)OCCCC[C@@H](C)O3)cc1 | -83.6% (active)
43 | O=C(C[C@H]1CC[C@@H]2[C@H](COC[C@@H](O)CN2Cc2cc(F)cc(F)c2)O1)NC1CCC1 | -26.6%
44 | COc1ccc2c3c([nH]c2c1)[C@@H](CO)N(C(=O)C1CC1)CC31CCN(Cc2nccs2)CC1 | -26.9%
45 | CCCN(C)C[C@@H]1OCCCC[C@@H](C)Oc2ccc(NC(=O)Nc3ccc(C(F)(F)F)cc3)cc2C(=O)N([C@H](C)CO)C[C@H]1C | -75.7%
46 | O=C(N[C@@H]1C=C[C@@H](CC(=O)N2CCOCC2)O[C@H]1CO)c1ccccn1 | 35.5%

Row | SMILES | activity change
47 | C[C@@H]1CN([C@@H](C)CO)S(=O)(=O)c2ccc(-c3cccc(C#N)c3)cc2O[C@@H]1CN(C)Cc1cccc(F)c1 | -39.8%
48 | C[C@@H]1CCCCO[C@H](CN(C)C(=O)CCC(F)(F)F)[C@H](C)CN([C@@H](C)CO)C(=O)c2cc(NC(=O)CCCCCC(=O)Nc3ccccc3N)ccc2O1 | -41%
49 | O=C(C[C@@H]1CC[C@@H](NS(=O)(=O)c2ccc(F)cc2)[C@@H](CO)O1)NCCc1ccncc1 | 23.4%
50 | Cc1ccc(S(=O)(=O)N(C)C[C@H]2OCCCC[C@@H](C)Oc3ccc(NC(=O)Nc4ccc(F)cc4)cc3C(=O)N([C@@H](C)CO)C[C@H]2C)cc1 | -68.1%
51 | Cn1cnc(CCNC(=O)C[C@H]2CC[C@@H]3[C@H](COC[C@H](O)CN3C(=O)C3CC3)O2)c1 | -3%
52 | C[C@@H]1CCCCO[C@H](CN(C)Cc2ccc(Cl)c(Cl)c2)[C@@H](C)CN([C@@H](C)CO)C(=O)c2cc(NC(=O)Nc3ccccc3)ccc2O1 | -83% (active)
53 | C[C@H]1CN([C@@H](C)CO)C(=O)c2c(c3ccccc3n2C)-c2ccccc2CO[C@@H]1CN(C)C(=O)Nc1ccnc(N2CCOCC2)c1 | -58.1%
54 | C[C@@H]1CCCCO[C@H](CN(C)S(C)(=O)=O)[C@@H](C)CN([C@H](C)CO)C(=O)c2cc(NC(=O)Nc3ccc4c(c3)OCO4)ccc2O1 | 25.2%
55 | COCCNC(=O)[C@@H]1[C@@H](CO)[C@@H]2Cn3c(ccc(-c4ccccc4F)c3=O)[C@@H]2N1C(=O)C1CC1 | 7.64%
56 | CO[C@H]1CN(C)C(=O)c2ccc(NC(C)=O)cc2OC[C@@H](C)NC[C@H]1C | 19.5%
57 | C[C@H]1CN([C@@H](C)CO)C(=O)c2cccc(NS(=O)(=O)c3cccs3)c2O[C@H]1CN(C)Cc1ccc(C(=O)Nc2ccccc2N)cc1 | -87.1% (active)
58 | C[C@H](CO)N1C[C@H](C)[C@H](CN(C)C(=O)C2CCCCC2)Oc2ncc(C#Cc3cccc(F)c3)cc2C1=O | -86.4% (active)
59 | C[C@@H]1CN([C@H](C)CO)C(=O)Cc2cc(NC(=O)Nc3ccc4c(c3)OCO4)ccc2O[C@@H]1CN(C)Cc1ccc(C(=O)Nc2ccccc2N)cc1 | -76.5%
60 | C[C@H](CO)N1C[C@H](C)[C@H](CN(C)C(=O)C2CCC2)Oc2ncc(C#CCc3ccccc3)cc2C1=O | -34.2%
61 | COCC(=O)Nc1ccc2c(c1)OC[C@H](C)N(C(=O)c1cnccn1)C[C@@H](C)[C@@H](OC)CN(C)C2=O | -61.6%
62 | COc1ccc2c3c(n(C)c2c1)[C@H](CO)N(C(=O)Nc1c(C)noc1C)CC31CN(CC2CC2)C1 | -7.59%
63 | C[C@H](CO)N1C[C@H](C)[C@@H](CN(C)S(=O)(=O)c2cccc(F)c2)OCc2ccccc2-c2c(n(C)c3ccccc23)C1=O | -87.4% (active)
64 | COc1ccc(NC(=O)N(C)C[C@H]2OCCCC[C@H](C)Oc3ccc(NC(=O)Nc4ccc(C(F)(F)F)cc4)cc3C(=O)N([C@@H](C)CO)C[C@@H]2C)cc1 | -39.3%
65 | C[C@@H](C(=O)N(C)C[C@H]1OCc2ccccc2-c2c(n(C)c3ccccc23)C(=O)N([C@@H](C)CO)C[C@@H]1C)c1ccccc1 | -70%
66 | Cc1noc(C)c1S(=O)(=O)Nc1ccc2c(c1)C(=O)N([C@@H](C)CO)C[C@@H](C)[C@@H](CN(C)S(=O)(=O)c1ccccc1)OCCCC[C@H](C)O2 | -22.9%
67 | O=C(C[C@@H]1CC[C@@H]2[C@H](COC[C@H](O)CN2S(=O)(=O)c2ccccc2F)O1)NCc1ccccc1F | 0.606%
68 | COc1cccc(C#Cc2cnc3c(c2)C(=O)N([C@@H](C)CO)C[C@H](C)[C@@H](CN(C)C(=O)C2CCC2)O3)c1 | -74.6%
69 | C[C@H](CO)N1C[C@H](C)[C@@H](CN(C)Cc2ccc(C(=O)Nc3ccccc3N)cc2)Oc2c(NC(=O)c3ccc(-c4nccs4)cc3)cccc2C1=O | -90% (active)
